Outcome and AC50 data for 7 compounds are collected here from PubChem BioAssay (EPA / NIEHS).

Read-out in assay [1]: Interleukin-8 (IL8), CXCL8 (gene 3576)
Nature of the assay: BSK_CASM3C_IL8: BioMAP Diversity Plus: CASM3C Assay for Interleukin-8 (IL8) Biomarker Activity (AID 2283042).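 Also: IL-8 protein level quantified by ELISA.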 The settings on record: primary human coronary artery smooth muscle cells; actives raise or lower the signal.

Read-out in assay [2]: Human Leukocyte Antigen - DR isotype (HLADR), HLA-DRA (gene 3122)
The assay can be described thus: BSK_CASM3C_HLADR: BioMAP Diversity Plus: CASM3C Assay for Human Leukocyte Antigen - DR isotype (HLADR) Biomarker Activity (AID 2283043).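 Also: cell-surface HLA-DR protein level quantified by ELISA.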 The settings on record: primary human coronary artery smooth muscle cells; actives raise or lower the signal.

Read-out in assay [3]: Macrophage colony-stimulating factor (MCSF), CSF1 (gene 1435)
The assay can be described thus: BSK_CASM3C_MCSF: BioMAP Diversity Plus: CASM3C Assay for Macrophage colony-stimulating factor (MCSF) Biomarker Activity (AID 2283044).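 Also: M-CSF protein amount quantified by ELISA after 24 h exposure.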 The note with it: primary human coronary artery smooth muscle cells; actives raise or lower the signal.

Read-out in assay [4]: Low-density lipoprotein receptor (LDLR), LDLR (gene 3949)
Nature of the assay: BSK_CASM3C_LDLR: BioMAP Diversity Plus: CASM3C Assay for Low-density lipoprotein receptor (LDLR) Biomarker Activity (AID 2283045).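 Also: LDLR protein level on the cell surface quantified by ELISA.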 The settings on record: primary human coronary artery smooth muscle cells; actives raise or lower the signal.

Read-out in assay [5]: Monocyte Chemoattractant Protein-1 (MCP1), CCL2 (gene 6347)
Nature of the assay: BSK_CASM3C_MCP1: BioMAP Diversity Plus: CASM3C Assay for Monocyte Chemoattractant Protein-1 (MCP1) Biomarker Activity (AID 2283046).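 Also: MCP-1 level quantified by ELISA 24 h after dosing.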 The settings on record: primary human coronary artery smooth muscle cells; actives raise or lower the signal.

Assay [6] in a line: BSK_CASM3C_Proliferation: Cell Proliferation Assessment in the BioMAP Diversity Plus: CASM3C Assay (AID 2283047).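 Also: sulforhodamine B total protein stain as relative cell number at 560 nm; sub-confluent cells exposed 48 h before staining; fitted both ways against DMSO so gain or loss of cell number.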 The settings on record: primary human coronary artery smooth muscle cells.
Read-out in assay [7]: Monokine induced gamma interferon (MIG), CXCL9 (gene 4283)
The assay can be described thus: BSK_CASM3C_MIG: BioMAP Diversity Plus: CASM3C Assay for Monokine induced gamma interferon (MIG) Biomarker Activity (AID 2283048).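 Also: MIG protein level measured by ELISA.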 The note with it: primary human coronary artery smooth muscle cells; actives raise or lower the signal.

Read-out in assay [8]: serum amyloid A (SAA), SAA1 (gene 6288)
The assay can be described thus: BSK_CASM3C_SAA: BioMAP Diversity Plus: CASM3C Assay for serum amyloid A (SAA) Biomarker Activity (AID 2283049).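 Also: SAA protein level quantified by ELISA.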 The note with it: primary human coronary artery smooth muscle cells; actives raise or lower the signal.

Assay [9] in a line: BSK_CASM3C_SRB: Viability Assessment in the BioMAP Diversity Plus: CASM3C Assay (AID 2283050).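 Also: total protein by SRB staining as cytotoxicity measure in parallel cultures.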 The note with it: primary human coronary artery smooth muscle cells.
Read-out in assay [10]: Thrombomodulin, THBD (gene 7056)
The assay can be described thus: BSK_CASM3C_Thrombomodulin: BioMAP Diversity Plus: CASM3C Assay for Thrombomodulin Biomarker Activity (AID 2283051).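 Also: thrombomodulin protein level measured by ELISA 24 h after dosing.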 The settings on record: primary human coronary artery smooth muscle cells; actives raise or lower the signal.

Read-out in assay [11]: Tissue Factor, F3 (gene 2152)
Nature of the assay: BSK_CASM3C_TissueFactor: BioMAP Diversity Plus: CASM3C Assay for Tissue Factor Biomarker Activity (AID 2283052).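 Also: cell surface tissue factor protein level read by ELISA.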 The settings on record: primary human coronary artery smooth muscle cells; actives raise or lower the signal.

Read-out in assay [12]: Interferon-gamma inducible Protein 10 (IP10), CXCL10 (gene 3627)
Nature of the assay: BSK_hDFCGF_IP10: BioMAP Diversity Plus: hDFCGF Assay for Interferon-gamma inducible Protein 10 (IP10) Biomarker Activity (AID 2283053). The note with it: primary human foreskin fibroblasts; actives raise or lower the signal. The method, boiled down: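 Human foreskin fibroblast primary cells (hDFCGF system) were dosed with chemical and assayed at 24 h; IP-10 measured by ELISA. Activity fitted bidirectionally relative to DMSO negative control as baseline.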

Read-out in assay [13]: Urokinase-type plasminogen activator receptor (uPAR), PLAUR (gene 5329)
Nature of the assay: BSK_CASM3C_uPAR: BioMAP Diversity Plus: CASM3C Assay for Urokinase-type plasminogen activator receptor (uPAR) Biomarker Activity (AID 2283054).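 Also: cell-surface uPAR protein level quantified by ELISA.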 The note with it: primary human coronary artery smooth muscle cells; actives raise or lower the signal.

Read-out in assay [14]: Vascular cell adhesion molecule 1 (VCAM1), VCAM1 (gene 7412)
Nature of the assay: BSK_CASM3C_VCAM1: BioMAP Diversity Plus: CASM3C Assay for Vascular cell adhesion molecule 1 (VCAM1) Biomarker Activity (AID 2283055).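 Also: VCAM-1 protein level quantified by ELISA on the cells.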 The settings on record: primary human coronary artery smooth muscle cells; actives raise or lower the signal.

Read-out in assay [15]: Collagen III, COL3A1 (gene 1281)
The assay can be described thus: BSK_hDFCGF_CollagenIII: BioMAP Diversity Plus: hDFCGF Assay for Collagen III Biomarker Activity (AID 2283056). The settings on record: primary human foreskin fibroblasts; actives raise or lower the signal. A digest of the protocol: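 Response relative to DMSO, fitted in both directions, reflects ELISA-measured collagen III in human primary skin fibroblasts 24 h after compound addition.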

Read-out in assay [16]: Epidermal growth factor receptor (EGFR), EGFR (gene 1956)
Nature of the assay: BSK_hDFCGF_EGFR: BioMAP Diversity Plus: hDFCGF Assay for Epidermal growth factor receptor (EGFR) Biomarker Activity (AID 2283057). The note with it: primary human foreskin fibroblasts; actives raise or lower the signal. A digest of the protocol:
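Primary human foreskin fibroblasts were exposed to compound for 24 h, after which cell-surface EGFR was quantified by ELISA. Activity was fitted bidirectionally against the DMSO negative control as baseline.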

Read-out in assay [17]: Interleukin-8 (IL8), CXCL8 (gene 3576)
Nature of the assay: BSK_hDFCGF_IL8: BioMAP Diversity Plus: hDFCGF Assay for Interleukin-8 (IL8) Biomarker Activity (AID 2283058). The settings on record: primary human foreskin fibroblasts; actives raise or lower the signal. A digest of the protocol:
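Fibroblast monolayers (human foreskin, hDFCGF) received test chemical for 24 h before ELISA detection of IL-8; either increases or decreases relative to DMSO count as activity.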

The nature of assay [18]: BSK_hDFCGF_Proliferation: Cell Proliferation Assessment in the BioMAP Diversity Plus: hDFCGF Assay (AID 2283059).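 Also: curves fitted for both rise and fall of signal versus DMSO baseline.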 The settings on record: primary human foreskin fibroblasts. A digest of the protocol:
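Steps: dose primary human dermal fibroblasts (foreskin); […] fix in 10% TCA; stain with 0.1% SRB; read 560 nm; fit gain or loss of signal against DMSO.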

Read-out in assay [19]: Macrophage colony-stimulating factor (MCSF), CSF1 (gene 1435)
Nature of the assay: BSK_hDFCGF_MCSF: BioMAP Diversity Plus: hDFCGF Assay for Macrophage colony-stimulating factor (MCSF) Biomarker Activity (AID 2283060). The settings on record: primary human foreskin fibroblasts; actives raise or lower the signal. The method, boiled down:
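fibroblasts (human foreskin, primary), 24 h post-dose; M-CSF by ELISA; bidirectional fit, DMSO = baseline.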

Assay [20] can be described thus: BSK_hDFCGF_SRB: Viability Assessment in the BioMAP Diversity Plus: hDFCGF Assay (AID 2283061).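 Also: cells exposed to compound for 24 h before the read.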 The settings on record: primary human foreskin fibroblasts. A digest of the protocol: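 SRB-based viability read on primary human skin fibroblasts at 24 h: TCA fixation, 0.1% dye, 560 nm. Gain or loss of signal is fitted against the DMSO negative control.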

Calls of active or inactive are those of the source. The calls were made as follows: active = hit-call score of the fitted dose curve at least 0.9, where 1 is the maximum; inactive = score below 0.9.

For `O=[Si]=O`, the result in assay [1], in assay [2], in [3], in [4], in assay [5] and in assay [6] was inactive. Further, the result in [7], in assay [8], in [9], in assay [10], in assay [11] and in assay [12] was inactive. The outcome in [13], in [14], in [15], in assay [16], in [17] and in [18] was inactive. Besides, the outcome in assay [19] and in assay [20] was inactive.

With `CC(C)OC(=O)C(C)(C)Oc1ccc(C(=O)c2ccc(Cl)cc2)cc1`, the result in assay [1], in [2], in assay [3], in [5], in assay [6] and in assay [7] was inactive. Moreover, the outcome in assay [8], in [9], in assay [11], in assay [16], in [17] and in assay [19] was inactive. Moreover, in assay [20], the outcome was inactive. The AC50 was 20 µM (active) in assay [4]; 11 µM (active) in assay [10]; 12.9 µM (active) in assay [12]; 5.38 µM (active) in [13]; 5 µM (active) in assay [14]; 8.9 µM (active) in assay [15]. The half-maximal activity concentration (AC50) in assay [18] is 26.4 µM (active).

On to `CN(C)C(=O)NC1(c2ccccc2)CCN(CCC[C@]2(c3ccc(Cl)c(Cl)c3)CCCN(C(=O)c3ccccc3)C2)CC1`, for which the result in assay [1], in assay [2], in [3], in assay [6], in assay [7] and in assay [8] was inactive. Moreover, the outcome in assay [9], in assay [10], in assay [11], in [12], in assay [13] and in [14] was inactive. The result in [15], in assay [16], in [17], in assay [19] and in assay [20] was inactive. In addition, the AC50 in assay [4] is 5 µM (active); in assay [5], 0.037 µM (active); in assay [18], 6.29 µM (active).

In the case of `O=C(O)c1[nH]n(-c2ccc(S(=O)(=O)O)cc2)c(=O)c1N=Nc1ccc(S(=O)(=O)O)cc1`, the outcome in assay [1], in assay [2], in assay [3], in assay [4], in assay [5] and in assay [6] was inactive. Also, the outcome in assay [7], in assay [8], in assay [9], in [10], in assay [11] and in assay [12] was inactive. Also, the result in assay [13], in assay [14], in assay [15], in [16], in assay [17] and in assay [18] was inactive. The outcome in [19] and in assay [20] was inactive.

In the case of `COC(=O)CCC(=O)OC`, the outcome in assay [1], in [2], in assay [3], in [4], in [5] and in assay [6] was inactive. Also, the result in [7], in [8], in assay [9], in [10], in [11] and in assay [12] was inactive. In addition, the outcome in assay [13], in assay [14], in assay [15], in [16], in assay [17] and in [18] was inactive. Besides, the outcome in assay [19] and in [20] was inactive.

`CCCCCCCC(=O)OC`: the result in assay [1], in [2], in assay [3], in assay [4], in assay [5] and in [6] was inactive. Further, the outcome in assay [7], in assay [8], in assay [9], in assay [10], in [11] and in [12] was inactive. Further, the result in [13], in assay [14], in assay [15], in assay [16], in [17] and in assay [18] was inactive. For the same compound, the result in [19] and in assay [20] was inactive.

Regarding `CC(C)c1cccc(C(C)C)c1NC(=O)NS(=O)(=O)c1cc(C(C)(C)O)co1`, the outcome in assay [1], in assay [2], in assay [3], in assay [4], in assay [5] and in assay [6] was inactive. The result in [7], in [8], in assay [9], in assay [10], in assay [11] and in assay [12] was inactive. Moreover, the outcome in assay [13], in [14], in assay [15], in [16], in [17] and in [18] was inactive. Besides, the result in assay [19] and in assay [20] was inactive.

What is called AC50 is the concentration at which the activity in the assay is half-maximal.
